# Experimental data: ChEMBL document CHEMBL1157539, “Thousands of chemical starting points for antimalarial lead identification” (Nature, 2010)
# Legend:
# Assay type in all cases: functional
# Plasmodium falciparum [1] = test: GSK_TCMDC: Inhibition of Plasmodium falciparum 3D7 in whole red blood cells, using parasite LDH activity as an index of growth. Test compounds present at 2uM
# Plasmodium falciparum [2] = test: GSK_TCMDC: Inhibition of Plasmodium falciparum Dd2 in whole red blood cells, using parasite LDH activity as an index of growth. Test compounds present at 2uM
# HepG2 = test: GSK_TCMDC: Percent inhibition of human HepG2 cell line. Test compounds present at 10uM.
Structure (SMILES),Inhibition (Plasmodium falciparum [1]),Inhibition (Plasmodium falciparum [2]),Inhibition (HepG2)
COc1cc(CNc2ncc(-c3ccsc3)c(-c3nccs3)n2)cc(OC)c1,86%,82%,3%
COc1ccc(Cn2c(Nc3cccc(C(F)(F)F)c3)nc3cc(C(=O)NCCCN(C)C)ccc32)cc1Cl,90%,3%,15%
O=C(Cn1c(CCc2cccc(F)c2F)nc(=O)c2ccccc21)N(CCN1CCCC1)Cc1ccc(-c2ccc(C(F)(F)F)cc2)cc1.O=C(O)C(O)C(O)C(=O)O,100%,37%,63%
COc1ccc2nccc([C@@H](O)CN3CCC(NC(=O)C(c4cc5ccccc5o4)N4CCN(c5ccc(F)cc5)CC4)CC3)c2c1 (some centres undefined),100%,98%,15%
Nc1ncc(-c2ccccc2)cc1-c1cccc2ncccc12.O=C(O)C(F)(F)F,97%,99%,82%
CCn1cnc2c(N3CCCC3=O)cc(C(=O)N[C@@H](Cc3ccccc3)[C@H](O)CNC3CCCCC3)cc21,98%,94%,0%
CC1=C(C(=O)Nc2ccc(Cl)cc2)C(c2ccncc2)n2nc(C(F)(F)F)nc2N1 (centres undefined),87%,49%,25%
CCN(CC)CCN(Cc1ccc(-c2ccc(C(F)(F)F)cc2)cc1)C(=O)Cn1cc(Cc2cnn(C)c2)c(=O)n2nc(-c3ccccc3)cc12.O=C(O)C(O)C(O)C(=O)O,100%,74%,18%
COc1ccc(CNCCc2cccs2)cc1-c1ccc(OC)c(S(=O)(=O)NCCN2CCCC2)c1.O=C(O)C(F)(F)F,96%,19%,16%
NC1=Nc2ccc(Cl)cc2C1(O)c1ccccc1 (centres undefined),100%,51%,0%
CC(C)(CNCc1cccc(Oc2cccc(C(F)(F)F)c2)c1)c1nc(-c2ccnc(N)n2)c(-c2ccc(Cl)c(O)c2)[nH]1.Cl,99%,98%,23%
COc1c(Br)cc(Br)cc1C(C)=O,95%,0%,3%
O=C(NCCCCN1CCC(C(c2ccccc2)c2ccccc2)CC1)c1ccc(NC(=O)c2ccc(Cl)cc2)cc1,100%,47%,12%
COc1ccc(NC(=O)/C=C/c2ccccc2Cl)cc1OCCN1CCC(Cc2cc3ccccc3[nH]2)CC1.Cl,92%,8%,56%
CCSc1nnc(C2CCCN(CC(=O)Nc3cc(C(F)(F)F)ccc3Cl)C2)n1CC (centres undefined),99%,96%,0%
COc1cc(C(=O)N2CCOC(CCN3CCc4c(c5ccccc5n4C)C3)(c3ccc(Cl)c(Cl)c3)C2)cc(OC)c1OC (centres undefined),87%,68%,16%
c1csc(-c2nc(N3CCCC3)ncc2-c2ccsc2)n1,89%,75%,1%
Cc1cc(=NN=Cc2cccc(F)c2)c2ccc(F)cc2[nH]1,100%,99%,2%
O=C(NCCCCN1CCC(c2ccc3c(c2OCCO)CCCC3)CC1)c1sc(-c2ccc(C(F)(F)F)cc2)nc1CO,95%,20%,37%
Br.CC1(C)NC(=N)NC(=N)N1OCC=Cc1ccccc1,94%,96%,62%
NCc1cccc(-c2cccc(CNC3CCN(Cc4ccccc4)CC3)c2)c1.O=C(O)C(F)(F)F,100%,45%,9%
COCCNCc1cccc(-c2ccc3c(Nc4cc(O)c(Cl)cc4F)ccnc3c2)c1,100%,79%,0%
Oc1nc(Cc2ccccc2)nc2ccc(Cl)cc12,92%,76%,13%
CC(C)(C)c1ccccc1SC1=C(O)CC2(CCNCC2)OC1=O.Cl,99%,0%,0%
COc1ccc2nc(N3CCN(C(=O)OC(C)(C)C)CC3)nc(NCCCc3ccccc3)c2c1,100%,95%,9%
CCOC(=O)c1cnc2c(OC)cc(OC)c(Cl)c2c1Nc1cccc(C)c1,95%,20%,0%
O=C(Cc1ccccc1)NC(c1ccc(Cl)cc1)c1ccc2cccnc2c1O (centres undefined),93%,64%,50%
Br.CCCc1cccc(C)c1OCCCON1C(=N)N=C(N)NC1(C)C,95%,96%,57%
